D2 PAM-1 = potentiates the human D2 dopamine receptor allosterically; P14416; 360,000 compounds, 0.23% hits; potentiation, % (concentration not given with the values); DiscoveRx D2 beta-arrestin cells, luminescence, 90 min; 100% = 57 uM dopamine signal; in the data active means potentiation above about 50%; inconclusive means mostly about 30% to 49%
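PathHunter D2 cells, attached overnight at 37 deg C, received compound in DMSO plus dopamine at EC20 (50 nM final) for 90 min at 37 deg C. Beta-arrestin recruitment was read as luminescence after 1 h with detection reagent at ambient temperature.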
D2 antagonist = D2 dopamine receptor (human) antagonism; P14416; AID 485344; 340,000 compounds, 2% hits; inhibition, % at 10 µM; HEK293 TREx D2 cells, calcium flux, dopamine EC80; in the data active means inhibition above about 30%; inactive means below that, where a call was filed
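Tetracycline-induced HEK293 T-REx cells expressing D2 force-coupled to calcium signalling were dye-loaded, exposed to compound for 180 s, then challenged with an EC80 of dopamine; calcium flux was followed kinetically for a further 180 s.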
D2 PAM-2 = positively modulates the human D2 dopamine receptor allosterically | P14416 | HEK293 T-REx D2, calcium flux, EC20 dopamine potentiation | potentiation, % at 10 µM | 340,000 compounds, 0.34% hits | AID 485347;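 active means potentiation over 3 SD above the plate norm, cut at about 30% in these data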
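Using a no-wash calcium dye in inducible, force-coupled HEK293 Trex cells expressing D2, we tracked fluorescence each second for 180 s after compound, then for 180 s after EC20 dopamine to detect augmented signalling.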
D2 ag-1 = agonists of human D2 dopamine receptor (beta-arrestin); DiscoveRx PathHunter D2 beta-arrestin, luminescence, 90 min; 100% = 57 uM dopamine signal; AID 624465; activation, % (no concentration beside the values); 360,000 compounds, 0.084% hits; P14416; in the data active means activation above about 40%; inconclusive means between about 15% and that limit
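DiscoveRx PathHunter D2 beta-arrestin cells (2,100/well) attached overnight, then compound-stimulated 90 min at 37 C in HBSS/10 mM HEPES/0.1% Tween-20 buffer; beta-galactosidase complementation read by luminescence after 1 h at ambient temperature. Dopamine 57 uM final (EC100) as control.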
D2 ag-2 = agonists of human D2 dopamine receptor. P14416. HEK293 T-REx D2 cells, calcium flux agonist mode. activation, % at 2 µM. 340,000 compounds, 0.53% hits;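 active means activation over 3 SD above normal in the single-dose calcium agonist read, cut at about 30% in these data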
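Tetracycline-induced HEK293 Trex cells with D2 receptor force-coupled to calcium signaling, plated overnight at 30 C and loaded with no-wash calcium dye. Calcium flux read kinetically for 180 s after compound addition; responses flag agonists.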
D3 ag = activates human D3 dopamine receptor beta-arrestin recruitment; Potency, µM (highest dose often 76.9 µM), most hits filed as activators; DiscoveRx D3 beta-arrestin cells, luminescence, 90 min; shares compounds with D2 ag-2; AID 720506; 2,300 compounds, 4% hits; further: nearly all actives have a fitted effect of over 70% in size
Target sequence (P35462 whole entry, looked up): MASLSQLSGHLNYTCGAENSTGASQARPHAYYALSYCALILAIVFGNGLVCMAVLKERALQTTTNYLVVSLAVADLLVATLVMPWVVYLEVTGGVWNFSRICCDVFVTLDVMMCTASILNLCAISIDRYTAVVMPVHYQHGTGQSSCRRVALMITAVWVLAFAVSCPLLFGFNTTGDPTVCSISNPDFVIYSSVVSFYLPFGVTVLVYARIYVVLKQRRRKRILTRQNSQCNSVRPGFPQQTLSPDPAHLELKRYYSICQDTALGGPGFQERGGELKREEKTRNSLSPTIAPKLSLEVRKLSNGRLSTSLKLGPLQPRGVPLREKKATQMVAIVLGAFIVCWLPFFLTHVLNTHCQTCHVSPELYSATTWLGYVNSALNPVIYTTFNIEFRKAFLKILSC
D2 ag-3 = activates human D2 dopamine receptor in D3 counterscreen; shares compounds with D2 ag-2; Potency, µM (doses to about 76.9 µM), actives largely listed as activators; DiscoveRx PathHunter D2 beta-arrestin, luminescence, 90 min; response scale: percent relative to full dopamine signal; 2,300 compounds, 5.9% hits; further: nearly all actives have a fitted effect of over 70% in size
Hits are given with their value; n = inactive; u = inconclusive; x = no result given. An excerpt weighted towards active compounds, which were near 2.4% of everything screened. Unless noted, the call rests on the fitted dose curve; in most records, active means well fitted activation curve with a large enough effect; inconclusive means small, poorly fitted or top-dose-only effect; inactive means flat fitted curve, though single readings scatter.

SMILES	D2 PAM-1	D2 antagonist	D2 PAM-2	D2 ag-1	D2 ag-2	D3 ag	D2 ag-3
CCOC(=O)N1CCN(CC(=O)Nc2ccc(Oc3ccccc3)cc2)CC1	n	43	n	44	56	u	u
CCCCn1c(N)c(N(C)C(=O)c2cc3c(F)cccc3s2)c(=O)[nH]c1=O	n	x	x	n	x	x	x
CCOc1ccc(-c2nc(CSCC(=O)N3CCN(c4cccc(C(F)(F)F)c4)CC3)c(C)o2)cc1	x	x	n	x	n	x	x
COc1ccc(CNC(=O)c2ccc3c(c2)nc2n3CCCCC2)c(OC)c1	x	x	n	x	n	x	x
O=C(NNS(=O)(=O)c1ccccc1[N+](=O)[O-])c1cccc(Cl)c1	n	n	n	n	51	n	n
Cc1ccccc1NC(=O)C[n+]1cc(-c2ccccc2)n2c1CCC2	n	x	x	n	x	n	n
CCC(=O)c1ccc(OCC(=O)NCCC2=CCCCC2)c(OC)c1	n	n	n	n	n	x	x
Cc1c(C(=O)NCc2cccc(F)c2)oc2c1-c1[nH]ncc1CC2	x	x	n	x	n	x	x
O=S(=O)(Nc1ccc(Br)cn1)c1ccc2ccccc2c1	n	n	n	n	n	x	x
O=C(CSc1nncn2c1cc1occc12)Nc1ccccc1C(F)(F)F	x	x	n	x	n	x	x
COC(=O)C1=C(C(=O)OC)C(C(=O)OC)C(C(=O)OC)C(C(=O)OC)(C(=O)OC)C(C(=O)OC)=C1C(=O)OC (stereo not drawn)	n	x	x	n	x	x	x
COc1ccccc1N1CCN(CCCNC(=O)Cn2ncc3c([nH]c4ccccc43)c2=O)CC1	n	90.3	n	n	n	n	n
CNc1snc(C)c1C(=O)OCC(=O)N(C)c1ccccc1	n	n	n	n	n	x	x
CN(CCOC(=O)c1cccc(Br)c1)C(C)(C)C	n	31.1	n	n	70.6	n	n
O=C(CCn1cccn1)N1CCCC(Nc2ccc(F)c(F)c2)C1 (stereo not drawn)	n	x	x	n	x	x	x
O=C(O)Cc1sc(N/N=C\c2ccncc2)nc1-c1ccccc1	n	n	n	u	n	u	n
COc1ccc(Cl)cc1NC(=O)CSC1=Nc2ccccc2C2=NC(CC(=O)NC3CCCCC3)C(=O)N12 (stereo not drawn)	x	x	n	x	n	x	x
CCCC[n+]1ccn(-c2nc3ccccc3nc2[N-]S(=O)(=O)c2ccc(C)cc2)c1	n	n	n	n	n	x	x
Cc1cccc(C)c1NC(=O)C[n+]1cc(-c2ccccc2)n2c1CCC2	n	n	n	n	75	n	n
Cn1c(=O)cc(OCC(=O)NCCCN2CCN(c3ccccc3F)CC2)c2ccccc21	u	78.2	n	45.1	86.2	n	u
CCOC(=O)c1c(NC(=O)c2cc(CC)on2)sc(C)c1C	x	x	n	x	n	x	x
COc1ccc(/C=N/Nc2nnc(C)n2N)cc1OC(C)=O	n	n	n	n	n	u	n
CCCCCN(C(=O)CCC(=O)OCC(=O)c1c(C)cc(C)cc1C)c1c(N)n(CCCC)c(=O)[nH]c1=O	n	n	n	n	n	x	x
CCOC(=O)C1(C(F)(F)F)N=C(C(F)(F)F)Nc2cc(C)c(C)cc21 (stereo not drawn)	n	n	n	n	n	n	n
Oc1ccc(-c2csc(-c3cccnc3)n2)cc1O	n	n	n	n	31	16µM	n
SMILES	D2 PAM-1	D2 antagonist	D2 PAM-2	D2 ag-1	D2 ag-2	D3 ag	D2 ag-3
COc1cccc(C(=O)N2[C@H](COCc3ccccc3)C=CS2(=O)=O)c1	n	x	x	n	x	x	x
CCOC(=O)C1CCN(C/C=C/c2ccccc2OC)CC1	n	n	n	n	n	x	x
CCc1nc(N2CCOCC2)c(C#N)c2c1COC(C)(C)C2	n	n	n	n	n	x	x
CC(C)OC(=O)CN1C(=O)S/C(=C/c2ccc(N3CCCCC3)o2)C1=O	n	n	n	n	n	n	n
N#CC1=C(N)NC(SCC(=O)Nc2ccc(Br)cc2)=C(C#N)C12CCCCC2	n	n	n	n	75.4	n	n
COc1ccc(CNC(=O)Cc2ccc(NC(=O)N3CCCCc4ccccc43)cc2)cc1	x	x	n	x	n	x	x
CN(Cc1cccc(F)c1)C(=O)c1cc(S(=O)(=O)N2CCOCC2)ccc1N1CCCC1	n	n	n	n	n	n	n
CN=c1scc(-c2cccs2)n1/N=C/c1ccccc1O	n	n	n	n	n	x	x
N#CC(C(=O)NC1CCCCC1)c1nc2ccccc2nc1N1CCOCC1 (stereo not drawn)	x	n	n	x	n	x	x
COc1ccccc1NS(=O)(=O)c1cc(C(=O)NC2CCN(Cc3ccccc3)CC2)ccc1C	n	x	x	n	x	x	x
O=C(CN1CCN(c2ccccc2)CC1)N1CCN(c2ccccc2)CC1	n	n	n	n	47	u	n
Cc1cc(C(=O)CSc2nnc(N)s2)c(C)n1CCc1ccc(Cl)cc1	n	n	n	n	n	x	x
Cc1cc(C)c(NC(N)=S)c(C)c1	n	n	n	n	n	n	n
CNC(=O)CN(c1ccc(Oc2ccccc2)cc1)S(=O)(=O)c1ccc(C)cc1	n	n	n	n	n	x	x
O=S(=O)(CCN1CCN(c2ccccn2)CC1)c1ccc(Cl)cc1Cl	n	n	n	n	50	n	n
Cc1cc(C)nc(N2CCC(C(=O)NCc3ccco3)CC2)n1	n	x	x	n	x	x	x
CCn1c(=O)cc(OCC(=O)NCCCN2CCC(C)CC2)c2ccccc21	n	x	n	n	x	x	x
CCN1C(=O)CSc2ccc(C(=O)NCc3ccccc3)cc21	n	n	n	n	n	x	x
COc1cc(CNCCN2CCOCC2)ccc1OCC(=O)NC(C)(C)C	n	n	n	n	34	n	n
COC(=O)C1=CN(c2cccc(Cl)c2)C=C(C(=O)OC)C1c1cccc(OC)c1	n	n	n	n	n	x	x
O=C(c1cncc(Br)c1)N1CCN(S(=O)(=O)c2ccccc2)CC1	n	n	n	n	n	x	x
Cc1ccc(NC(=O)CC(=O)c2ccccc2)cc1C	n	n	n	n	n	x	x
O=C(CC1SC(N2CCCC2)=NC1=O)Nc1ccc(C(=O)N2CCN(c3cccc(Cl)c3)CC2)cc1 (stereo not drawn)	n	n	n	n	n	x	x
O=C(Nc1ccnn1C1CCN(C/C=C/c2ccccc2)CC1)c1cccc(F)c1	n	n	n	n	n	x	x
O=C(O)[C@@H]1[C@H]2C[C@H]3c4[nH]c5ccccc5c4CCN3C[C@@H]2CC[C@@H]1O	n	68.0	n	n	40.9	n	u
O=C(CSc1n[nH]c(=O)[nH]c1=O)c1ccc(Cl)cc1Cl	n	n	n	n	n	x	x
O=C(O)CC1S/C(=N/N=C2CCCCC2)N(c2ccccc2)C1=O (stereo not drawn)	n	n	n	n	n	x	x
CN=c1scc(-c2cccs2)n1/N=C/c1ccc(O)c(O)c1O	108.7	89.3	n	181.8	65.8	25.1µM	14.1µM
